# Assay results published in the supplement of paper PMC6555819.
# Tested on: VDR:RXRa (NR concentration 270 nM, RXRa partner concentration 90 nM)
# Experiment: PBM binding z-score (relative to random genomic background probes); higher = stronger binding; sequences stand for … in GC…GCGATTGACAGCGTAGAATGAAGG
# Protocol: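 Protein-binding microarray (Agilent 4x180K custom design, double-stranded 60-nt probes: 5' GC cap, 34-nt variable region, 24-nt constant primer region; full probe sequence given). Purified or IVT nuclear receptor:RXRα heterodimers (3:1 NR:RXRα, mostly 270:90 nM) or homodimers were incubated for 1 h in PBS with 2% milk and no ligand, then detected with Alexa488 antibodies. Fluorescence from o1-orientation probes (~5 replicates averaged) was converted to z-scores against 500 random hg19 background probes. Variable regions are seed direct-repeat (DR0–DR5) sites, all their single-nucleotide variants and half-site ablations.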
row,Sequence,PBM binding z-score
1,CGTCAAAGTTCAACTAAGGTAACGTGAAGCACGC,4.37
2,GGAACAAGGGCAAAGTTGATAGCATCTGTCGACG,0.828
3,CCTAATAGTTGACCATAAGGGCAACCGAAGCTCG,0.926
4,ATCTCTAGGTAAGACTCAGTTCATTGAAGAACGC,2.42
5,ACTTACGGGTCAACGATGTTATAGCACGCGTATA,4.93
6,TCTTGTAGATCAACAGGAGGGTAAGAAAGATCGA,0.029
7,CGAACTAGGTCAGAACAGGACGGTGAAGGATGAT,0.0677
8,TCTTGTAGATAAAAGGTTAAGAAAGCCGAAGCCT,1.2
9,CCTATTAGTTGACCAAAAGGGCAACCGAAGCTCG,0.901
10,CCGAATGGGGCATAAGGTTACCATAAGCCAGCCC,0.232
11,TCTAGTTGGTCAAATGTCACACACTCGAAATGCG,1.44
12,GATACAGGGTCAAGGCCTGAGTACGCGTATTGAT,4.48
13,CTAGACAGGTGAAAGGTAACTCAGTCTGGTACGC,0.828
14,CTCGAAAGGTCGTGCTCGGGTGAGTATACCAAAC,3.43
15,TCTTGTAGATCAATATAGGTTAAGAAAGTGCGCT,1.24
16,CCTTACGCGTCACGAGGTTATAGCACGACGAGCG,0.899
17,CCTAACGGGTCACGAGGTTATAGCACGACGAGCG,4.74
18,ATCTCTAGGTAACCAGTTCAGTGAAAGAGAGGAC,1.16
19,TCGAGTAGGTGAGGGGCATTCAGAATGGCGTCGA,-0.0355
20,ATATGTAGGTTACTTCCGGGTCATTCAGGCTATG,3.93

row,Sequence,PBM binding z-score
1,TAACCTAGGTCAGATCGGGCCAGTATACGCTATA,1.52
2,TAGCCTAGGTCATTCAGAGGCCAGTATAGAAAGC,2.84
3,CTACCAGGGTGAACAAGGTCGTTGATTACTATTC,6.27
4,TCGAGTAGGTTAGTCAGGGCATTCAGCCAACATA,2.59
5,TCATATGGGTAAACAGGTGAAAGTCCGTAAGTTA,0.583
6,ATCGAAAGATCGAAGGTGAGTATACCCACCCGAA,0.0219
7,CGTCGAAGTTCAACTAAGGTAACGTAAAGCACGC,3.43
8,GCGACTGGGGCATCAGCAGGATACCATAACTTAA,-0.816
9,CAAACTAGATCACAGAGGTCAAAGTCCGTGCGTA,5.7
10,GATACAGGGTCTAGGCCAGAGTACGCGTATTGAT,-0.508
11,ACTATGAGTTGAGACGAGGGCAACCGATAGGTTG,1.9
12,ACAGACAGGCGATGAAGGTAACTCAGGCTATCAT,-0.262
13,ATCTCTAGGTTACCAAGTTCAGTGAATGCCGAAC,5.85
14,CCAGACAGGTGAAAGGTAACTCATTCTGGTACGC,0.817
15,AGAACGAGGGCACGCTGAGTAGATAGCAGAGTAG,0.928
16,CCGACTGGGGTATAAGGTTACCATAAGCCAGCCC,0.219
17,CCTAGGAGGCCAGGGTCACTCAAGCATTTCGCTT,2.44
18,TCAGACAGGTGAAGGTAACTCGGGTACGCAGTCG,1.45
19,AGATGTAGGTTAGCTGGGGTCATTCAGACTAGGC,5.98
20,CCAGACAGGTGAAAGGTAACTTAGTCTGGTACGC,0.744
